Measurements taken from PMC11006913.
Where a chain is given by its changes, count along the chain named.

Legend:
Experiment in all cases: PBM; 200 nM protein, PBS
Conditions in all cases: dsDNA, one strand shown
SIX6 [1] = biological target: T1, SIX6 (Homo sapiens, UniProt O95475 114-200, L167I)
T1 sequence: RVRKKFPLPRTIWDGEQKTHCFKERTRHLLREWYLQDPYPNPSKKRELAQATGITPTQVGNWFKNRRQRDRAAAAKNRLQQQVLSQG

SIX6 [2] = biological target: T2, SIX6 (Homo sapiens, UniProt O95475 114-200, H141N)
T2 sequence: T1 sequence with H28N, I54L

SIX6 [3] = biological target: T3, SIX6 (Homo sapiens, UniProt O95475 114-200, T165P)
T3 sequence: T1 sequence with T52P, I54L

SIX6 [4] = biological target: T4, SIX6 (Homo sapiens, UniProt O95475 114-200, L167M)
T4 sequence: T1 sequence with I54M

SIX6 [5] = biological target: T5, SIX6 (Homo sapiens, UniProt O95475 114-200, L143M)
T5 sequence: T1 sequence with L30M, I54L

SIX6 [6] = biological target: T6, SIX6 (Homo sapiens, UniProt O95475 114-200, L143I)
T6 sequence: T1 sequence with L30I, I54L

SIX6 [7] = biological target: T7, SIX6 (Homo sapiens, UniProt O95475 114-200, T165G)
T7 sequence: T1 sequence with T52G, I54L

SIX6 [8] = biological target: T8, SIX6 (Homo sapiens, UniProt O95475 114-200, T139Q)
T8 sequence: T1 sequence with T26Q, I54L

SIX6 [9] = biological target: T9, SIX6 (Homo sapiens, UniProt O95475 114-200, T165A)
T9 sequence: T1 sequence with T52A, I54L

SIX6 [10] = biological target: T10, SIX6 (Homo sapiens, UniProt O95475 114-200, L167V)
T10 sequence: T1 sequence with I54V

SIX6 [11] = biological target: T11, SIX6 (Homo sapiens, UniProt O95475 114-200)
T11 sequence: T1 sequence with I54L

SIX6 [12] = biological target: T12, SIX6 (Homo sapiens, UniProt O95475 114-200, T165I)
T12 sequence: T1 sequence with T52I, I54L

SIX6 [13] = biological target: T13, SIX6 (Homo sapiens, UniProt O95475 114-200, L143V)
T13 sequence: T1 sequence with L30V, I54L

Sequence	binding signal (SIX6 [1])	binding signal (SIX6 [2])	binding signal (SIX6 [3])	binding signal (SIX6 [4])	binding signal (SIX6 [5])	binding signal (SIX6 [6])	binding signal (SIX6 [7])	binding signal (SIX6 [8])	binding signal (SIX6 [9])	binding signal (SIX6 [10])	binding signal (SIX6 [11])	binding signal (SIX6 [12])	binding signal (SIX6 [13])
AATACGAT	10.6 upbm affinity estimate (log intensity, higher = more binding, comparable within an allelic series)	10.5 upbm affinity estimate (log intensity, higher = more binding, comparable within an allelic series)	9.88 upbm affinity estimate (log intensity, higher = more binding, comparable within an allelic series)	10.3 upbm affinity estimate (log intensity, higher = more binding, comparable within an allelic series)	10.5 upbm affinity estimate (log intensity, higher = more binding, comparable within an allelic series)	10.1 upbm affinity estimate (log intensity, higher = more binding, comparable within an allelic series)	10.5 upbm affinity estimate (log intensity, higher = more binding, comparable within an allelic series)	10.7 upbm affinity estimate (log intensity, higher = more binding, comparable within an allelic series)	10.5 upbm affinity estimate (log intensity, higher = more binding, comparable within an allelic series)	10.3 upbm affinity estimate (log intensity, higher = more binding, comparable within an allelic series)	10.5 upbm affinity estimate (log intensity, higher = more binding, comparable within an allelic series)	10.4 upbm affinity estimate (log intensity, higher = more binding, comparable within an allelic series)	–
CATATCAA	11.2 upbm affinity estimate (log intensity, higher = more binding, comparable within an allelic series)	11.1 upbm affinity estimate (log intensity, higher = more binding, comparable within an allelic series)	–	–	–	–	11.2 upbm affinity estimate (log intensity, higher = more binding, comparable within an allelic series)	–	11.2 upbm affinity estimate (log intensity, higher = more binding, comparable within an allelic series)	10.9 upbm affinity estimate (log intensity, higher = more binding, comparable within an allelic series)	–	11 upbm affinity estimate (log intensity, higher = more binding, comparable within an allelic series)	–
CTTGATAC	11.2 upbm affinity estimate (log intensity, higher = more binding, comparable within an allelic series)	11.1 upbm affinity estimate (log intensity, higher = more binding, comparable within an allelic series)	–	–	–	–	11.2 upbm affinity estimate (log intensity, higher = more binding, comparable within an allelic series)	–	11.1 upbm affinity estimate (log intensity, higher = more binding, comparable within an allelic series)	10.9 upbm affinity estimate (log intensity, higher = more binding, comparable within an allelic series)	–	–	–
TGACACCA	10.3 upbm affinity estimate (log intensity, higher = more binding, comparable within an allelic series)	–	–	9.84 upbm affinity estimate (log intensity, higher = more binding, comparable within an allelic series)	–	–	11.2 upbm affinity estimate (log intensity, higher = more binding, comparable within an allelic series)	–	11.1 upbm affinity estimate (log intensity, higher = more binding, comparable within an allelic series)	–	–	–	–
AGAATATC	10.5 upbm affinity estimate (log intensity, higher = more binding, comparable within an allelic series)	10.3 upbm affinity estimate (log intensity, higher = more binding, comparable within an allelic series)	9.77 upbm affinity estimate (log intensity, higher = more binding, comparable within an allelic series)	10.4 upbm affinity estimate (log intensity, higher = more binding, comparable within an allelic series)	10.5 upbm affinity estimate (log intensity, higher = more binding, comparable within an allelic series)	9.98 upbm affinity estimate (log intensity, higher = more binding, comparable within an allelic series)	10.5 upbm affinity estimate (log intensity, higher = more binding, comparable within an allelic series)	10.5 upbm affinity estimate (log intensity, higher = more binding, comparable within an allelic series)	10.4 upbm affinity estimate (log intensity, higher = more binding, comparable within an allelic series)	10.3 upbm affinity estimate (log intensity, higher = more binding, comparable within an allelic series)	10.3 upbm affinity estimate (log intensity, higher = more binding, comparable within an allelic series)	10.3 upbm affinity estimate (log intensity, higher = more binding, comparable within an allelic series)	–
GGTGTCAC	10.3 upbm affinity estimate (log intensity, higher = more binding, comparable within an allelic series)	–	–	9.69 upbm affinity estimate (log intensity, higher = more binding, comparable within an allelic series)	–	–	11.1 upbm affinity estimate (log intensity, higher = more binding, comparable within an allelic series)	–	11.1 upbm affinity estimate (log intensity, higher = more binding, comparable within an allelic series)	–	–	–	–
GATCTTCA	10.3 upbm affinity estimate (log intensity, higher = more binding, comparable within an allelic series)	10.3 upbm affinity estimate (log intensity, higher = more binding, comparable within an allelic series)	9.68 upbm affinity estimate (log intensity, higher = more binding, comparable within an allelic series)	–	–	–	10.3 upbm affinity estimate (log intensity, higher = more binding, comparable within an allelic series)	10.4 upbm affinity estimate (log intensity, higher = more binding, comparable within an allelic series)	–	10.2 upbm affinity estimate (log intensity, higher = more binding, comparable within an allelic series)	10.3 upbm affinity estimate (log intensity, higher = more binding, comparable within an allelic series)	–	–
ATCCAATA	10.4 upbm affinity estimate (log intensity, higher = more binding, comparable within an allelic series)	10.3 upbm affinity estimate (log intensity, higher = more binding, comparable within an allelic series)	–	10.2 upbm affinity estimate (log intensity, higher = more binding, comparable within an allelic series)	10.3 upbm affinity estimate (log intensity, higher = more binding, comparable within an allelic series)	–	10.4 upbm affinity estimate (log intensity, higher = more binding, comparable within an allelic series)	10.5 upbm affinity estimate (log intensity, higher = more binding, comparable within an allelic series)	10.4 upbm affinity estimate (log intensity, higher = more binding, comparable within an allelic series)	10.2 upbm affinity estimate (log intensity, higher = more binding, comparable within an allelic series)	10.3 upbm affinity estimate (log intensity, higher = more binding, comparable within an allelic series)	10.2 upbm affinity estimate (log intensity, higher = more binding, comparable within an allelic series)	–
ATCCTAAT	10.2 upbm affinity estimate (log intensity, higher = more binding, comparable within an allelic series)	10.2 upbm affinity estimate (log intensity, higher = more binding, comparable within an allelic series)	–	10.1 upbm affinity estimate (log intensity, higher = more binding, comparable within an allelic series)	10.2 upbm affinity estimate (log intensity, higher = more binding, comparable within an allelic series)	–	10.2 upbm affinity estimate (log intensity, higher = more binding, comparable within an allelic series)	10.5 upbm affinity estimate (log intensity, higher = more binding, comparable within an allelic series)	10.2 upbm affinity estimate (log intensity, higher = more binding, comparable within an allelic series)	10.1 upbm affinity estimate (log intensity, higher = more binding, comparable within an allelic series)	10.2 upbm affinity estimate (log intensity, higher = more binding, comparable within an allelic series)	10.2 upbm affinity estimate (log intensity, higher = more binding, comparable within an allelic series)	–
GACGGATA	10.2 upbm affinity estimate (log intensity, higher = more binding, comparable within an allelic series)	10.1 upbm affinity estimate (log intensity, higher = more binding, comparable within an allelic series)	9.43 upbm affinity estimate (log intensity, higher = more binding, comparable within an allelic series)	–	–	9.79 upbm affinity estimate (log intensity, higher = more binding, comparable within an allelic series)	–	–	–	–	10.2 upbm affinity estimate (log intensity, higher = more binding, comparable within an allelic series)	–	9.77 upbm affinity estimate (log intensity, higher = more binding, comparable within an allelic series)
